High-throughput results: PubChem, National Center for Advancing Translational Sciences (NCATS)
Tau fibril FP – tau fibrillization inhibition (FP); P10636; K18 P301L tau heparin fibrillization, Alexa594 FP, 6 h; Potency, µM (titrated, usually from 57.7 µM), for inactives: top-dose activity, negative = inhibition, hits mostly inhibitors; 0.39% of 280,000 active; AID 1468; also: potency is read from the fitted curve at half-maximal effect; % is scaled to controls: 0 for no effect and ±100 for the full control effect; nearly all actives have a fitted effect of over 55% in size
Target sequence (P10636 561-689 P618L limits assumed): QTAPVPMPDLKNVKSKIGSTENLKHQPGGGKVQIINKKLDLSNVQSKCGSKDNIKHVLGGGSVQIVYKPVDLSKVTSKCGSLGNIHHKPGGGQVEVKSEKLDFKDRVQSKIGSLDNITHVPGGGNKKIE
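Read-out: fluorescence polarization of Alexa 594-labeled tau (0.24 uM), 555 nm excitation, 632 nm emission. Mixtures held 15 uM unlabeled K18 P301L, compound and 20 uM heparin, pH 7 acetate buffer, incubated 6 hr at 37 C.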
Tau fibril ThT – tau fibrillization inhibition (ThT binding); Potency, µM (top dose mostly 57.4 µM), for inactives: at the highest dose activity, negative = inhibition, actives largely listed as inhibitors; recombinant tau K18 P301L, heparin-induced fibrillization, ThT fluorescence; 2.1% of 270,000 active; also: potency is read from the fitted curve at half-maximal effect; % is scaled to controls: 0 for no effect and ±100 for the full control effect; nearly all actives have a fitted effect of over 55% in size
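ThT emission at 510 nm, taken 1 hr after adding 30 uM dye, quantifies aggregates formed when 20 uM heparin acts on human tau K18 P301L for 6 hr at 37 C.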
TexasRed fluor – Texas Red fluorescence interference in TRb-SRC2 counter-screen; TRb/SRC2 Texas Red total fluorescence interference; Potency, µM (doses to about 106 µM), without a hit: top-dose fluorescence change, negative = quenching; 0.29% of 280,000 active; AID 1479; active = well fitted curve in either direction with a large enough effect; inconclusive = small, poorly fitted or top-dose-only effect; also: potency is read from the fitted curve at half-maximal effect; % is scaled to controls: 0 for no effect and ±100 for the full control effect
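Human TRb ligand-binding domain at 0.6 uM with 20 nM Texas Red SRC2 peptide in Tris buffer containing 1 uM T3 and 5% DMSO, incubated with compound 5 h at ambient temperature. Total fluorescence (555/632 nm) calculated as parallel + 2 × perpendicular.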
TRb SRC2 PPI – disrupts binding of human TR beta to SRC2. P10828. TRbeta-SRC2 peptide binding, fluorescence polarization; receptor liganded with 1 µM T3. Potency, µM (titrated, usually from 106 µM), without a hit: at the highest dose activity change, negative = inhibition, hits mostly inhibitors. 0.065% of 280,000 active;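 also: potency is read from the fitted curve at half-maximal effect; plate controls were bound peptide for no effect and peptide without receptor for full effect; nearly all actives have a fitted effect of over 50% in size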
Target sequence (P10828 whole entry, looked up): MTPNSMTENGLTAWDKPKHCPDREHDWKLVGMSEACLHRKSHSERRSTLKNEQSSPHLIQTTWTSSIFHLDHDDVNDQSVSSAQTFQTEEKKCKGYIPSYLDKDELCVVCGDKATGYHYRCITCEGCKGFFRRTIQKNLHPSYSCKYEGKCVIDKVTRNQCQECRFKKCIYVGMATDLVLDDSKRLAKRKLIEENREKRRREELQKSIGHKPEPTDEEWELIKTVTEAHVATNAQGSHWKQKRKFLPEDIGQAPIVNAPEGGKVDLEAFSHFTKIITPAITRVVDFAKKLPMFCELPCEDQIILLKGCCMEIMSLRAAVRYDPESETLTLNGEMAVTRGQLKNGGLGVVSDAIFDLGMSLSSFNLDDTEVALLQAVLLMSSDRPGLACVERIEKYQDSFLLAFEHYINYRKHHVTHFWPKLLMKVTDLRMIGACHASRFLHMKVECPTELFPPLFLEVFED
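Polarization signal, normalized between peptide-alone and full complex controls, measured compound effects on T3-liganded human TRb LBD (0.6 uM) binding 20 nM Texas Red SRC2 peptide after 5 hr.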
Tau fluor cs – counter-screen for tau fibril formation inhibitors. tau K18 P301L Alexa594 fluorescence, heparin fibrillization. Potency, µM (series often up to 57.7 µM), for the others: at the top dose activity change, negative = decrease. 0.93% of 280,000 active. AID 1463; also: potency is read from the fitted curve at half-maximal effect; % is scaled to controls: 0 for no effect and ±100 for the full control effect; nearly all actives have a fitted effect of over 55% in size
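Human K18 P301L tau (15 uM unlabeled plus 0.24 uM Alexa 594-labeled, final) in 100 mM sodium acetate pH 7 was mixed with compound and 20 uM heparin and incubated 6 hr at 37 C.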
tau fibril sed – inhibitors of human tau fibrillization, sedimentation test. shares compounds with Tau fibril ThT. recombinant tau K18 P301L (four-repeat tau fragment), sedimentation SDS-PAGE densitometry. 50% of 110 active. inhibition, % at 100 µM; in the data active = inhibition above about 40%; inconclusive = no clear call, values can overlap the other calls; inactive = below about 18%
* marks the source's active call; other numbers are inactive results; [ ] = another dose, or the depositor's remark. This is a sample that favours compounds with a hit; in the whole collection about 3.1% have one here. Unless noted, calls follow the shape of the dose curve; as a rule, active = well fitted curve in the direction sought with a large enough effect; inconclusive = small, poorly fitted or top-dose-only effect, or another doubt; inactive = no such curve, though single readings can be large; an effect the other way counts as inactive or inconclusive.

What do the screens show for `COc1ccc(C(C(N)=O)c2ncc(C(F)(F)F)cc2Cl)cc1OC` (configuration not stated)?
Tau fibril FP: 12%; Tau fibril ThT: 0%; TexasRed fluor: -1%; TRb SRC2 PPI: 1%; Tau fluor cs: 4%

What do the screens show for `Oc1csc(Cc2nc(-c3ccc(-c4ccccc4)cc3)cs2)n1`?
Tau fibril FP: 5%; Tau fibril ThT: inconclusive; TexasRed fluor: -4%; TRb SRC2 PPI: 1%; Tau fluor cs: -29%

Results for O=C(Nc1nnc(S(=O)(=O)Nc2ccccc2)s1)C1CCCCC1 ?
Tau fibril FP: -18%; Tau fibril ThT: inconclusive; TexasRed fluor: 2%; TRb SRC2 PPI: -1%; Tau fluor cs: inconclusive; tau fibril sed: 10

How did CCOC(=O)c1nn(-c2ccccc2)c(=O)c2c(NC(C)=O)scc12 do in these assays?
Tau fibril FP: -4%; Tau fibril ThT: 2%; TexasRed fluor: -2%; TRb SRC2 PPI: 4%; Tau fluor cs: -7%; tau fibril sed: 11

How did CN(C)c1nc(N/N=C/c2ccccc2O)nc(Nc2ccc(F)cc2)n1 do in these assays?
Tau fibril FP: inconclusive; Tau fibril ThT: inconclusive; TexasRed fluor: -2%; TRb SRC2 PPI: 6%; Tau fluor cs: 8.9µM*[quencher]

What do the screens show for `COc1ccc(-c2n[nH]c(C)c2-c2cnn(-c3ccccc3)c2)c(O)c1C`?
Tau fibril FP: inconclusive; Tau fibril ThT: inconclusive; TexasRed fluor: -1%; TRb SRC2 PPI: -13%; Tau fluor cs: 13µM*[quencher]

What do the screens show for `O=C(O)/C=C/C(=O)Nc1ccc(OC(F)(F)Cl)cc1`?
Tau fibril FP: -1%; Tau fibril ThT: 3%; TexasRed fluor: -1%; TRb SRC2 PPI: -6%; Tau fluor cs: 6%

How did CCCN1C(=O)/C(=C/c2nc3ccccc3c(=O)[nH]2)c2cc(C)ccc21 do in these assays?
Tau fibril FP: 0%; Tau fibril ThT: 14µM*; TexasRed fluor: -2%; TRb SRC2 PPI: -1%; Tau fluor cs: 20µM*[quencher]

What do the screens show for `COc1cc(C(C#N)N2CCC(c3ccccc3)=N2)ccc1O` (configuration not stated)?
Tau fibril FP: 1%; TexasRed fluor: 0%; TRb SRC2 PPI: -4%; Tau fluor cs: -4%

How did Cc1ccc(Nc2cc(C)c3c(O)cccc3n2)cc1C do in these assays?
Tau fibril FP: inconclusive; TexasRed fluor: -1%; TRb SRC2 PPI: -7%; Tau fluor cs: 14µM*[quencher]

What do the screens show for `COc1cc(-c2nc3ccccn3c2/N=C/c2ccccc2)ccc1O`?
Tau fibril FP: -15%; Tau fibril ThT: inconclusive; TexasRed fluor: -4%; TRb SRC2 PPI: -2%; Tau fluor cs: -26%

Results for COc1ccc(-c2cnnc(N/N=C/c3ccc(O)cc3)n2)cc1 ?
Tau fibril FP: 1%; Tau fibril ThT: inconclusive; TexasRed fluor: -6%; TRb SRC2 PPI: 2%; Tau fluor cs: inconclusive

What do the screens show for `O=C1C(=Cc2ccc(Br)o2)C(=O)c2ccccc21`?
Tau fibril FP: inconclusive; Tau fibril ThT: 6.3µM*; TexasRed fluor: -26%; TRb SRC2 PPI: -13%; Tau fluor cs: inconclusive

Results for Cc1cc2c(nc1C)CCCCN2C[C@H](C)O/N=C\[C@@H](C)[C@H](OCc1ccccc1)C(C)C ?
Tau fibril FP: 4%[11.6 µM]; Tau fibril ThT: -5%[11.5 µM]; TexasRed fluor: -4%[11.2 µM]; TRb SRC2 PPI: 2%[11.2 µM]; Tau fluor cs: -6%[11.6 µM]

Results for Nc1scc2c(C(=O)N3CCOCC3)nn(-c3ccccc3)c(=O)c12 ?
tau fibril sed: 89*

How did COc1ccc(NC(=O)CN(C)S(=O)(=O)c2ccc3[nH]c4c(c3c2)CCCC4)cc1OC do in these assays?
Tau fibril FP: 15%; Tau fibril ThT: -15%; TexasRed fluor: 0%; TRb SRC2 PPI: 0%; Tau fluor cs: inconclusive

What do the screens show for `CN(c1ccccc1)S(=O)(=O)c1nnc(NC(=O)COc2ccccc2)s1`?
Tau fibril FP: inconclusive; Tau fibril ThT: inconclusive; TexasRed fluor: -25%; TRb SRC2 PPI: -6%; Tau fluor cs: inconclusive; tau fibril sed: inconclusive

What do the screens show for `O=C(NCCc1ccc(Cl)cc1)C1CCN(c2ncnc3c2nc2n3CCCCC2)CC1`?
Tau fibril FP: -4%; Tau fibril ThT: -2%; TexasRed fluor: -5%; TRb SRC2 PPI: -2%; Tau fluor cs: -6%

How did COC(=O)CSc1nc2ccc(NC(=O)CSc3nnnn3Cc3ccccc3)cc2s1 do in these assays?
Tau fibril FP: inconclusive; Tau fibril ThT: inconclusive; TexasRed fluor: -2%; TRb SRC2 PPI: 3%; Tau fluor cs: inconclusive; tau fibril sed: 18

How did CN1CCN(c2cc(N3CCc4ccccc4C3)c(F)cc2[N+](=O)[O-])CC1 do in these assays?
Tau fibril FP: -1%; Tau fibril ThT: 13µM*; TexasRed fluor: -2%; TRb SRC2 PPI: -3%; Tau fluor cs: -27%

What do the screens show for `Nc1ccc(N2CCCCC2)cc1N1CCCCC1`?
Tau fibril FP: inconclusive; Tau fibril ThT: inconclusive; TexasRed fluor: 24%; TRb SRC2 PPI: 0%; Tau fluor cs: inconclusive

How did Cc1ccc(Cn2c(C(=O)NCc3ccccc3Cl)cc3sccc32)cc1 do in these assays?
Tau fibril FP: -10%; Tau fibril ThT: -6%; TexasRed fluor: -1%; TRb SRC2 PPI: 4%; Tau fluor cs: -29%

How did CCOC(=O)c1ccc(N2C(=O)c3[nH]nc(-c4ccc(C)cc4)c3C2c2cccc(F)c2)cc1 (configuration not stated) do in these assays?
Tau fibril FP: inconclusive; Tau fibril ThT: -3%; TexasRed fluor: -1%; TRb SRC2 PPI: 0%; Tau fluor cs: -23%

Results for Cc1nnc(N/N=C\c2ccc(-c3ccccc3[N+](=O)[O-])o2)n1N ?
Tau fibril FP: inconclusive; Tau fibril ThT: 10µM*; TexasRed fluor: -2%; TRb SRC2 PPI: -2%; Tau fluor cs: inconclusive

What do the screens show for `COC/C=C/C1=CC2=CC(=O)C(C)(OC(=O)c3cnc4ccccc4n3)C(=O)C2=CN1Cc1ccccc1` (configuration not stated)?
Tau fibril FP: inconclusive; Tau fibril ThT: 10µM*; TexasRed fluor: -13%[11.2 µM]; TRb SRC2 PPI: -1%[11.2 µM]; Tau fluor cs: inconclusive

Results for COc1ccc(NC(=O)Cc2ccc(C)cc2)c([N+](=O)[O-])c1 ?
Tau fibril FP: -6%; Tau fibril ThT: -12%; TexasRed fluor: -2%; TRb SRC2 PPI: 1%; Tau fluor cs: -18%

What do the screens show for `NNC(=O)c1cc(-c2ccccc2)sc1N`?
Tau fibril FP: 4%; Tau fibril ThT: 7.9µM*; TexasRed fluor: -5%; TRb SRC2 PPI: -1%; Tau fluor cs: inconclusive

What do the screens show for `COc1ccc(NC(=O)C2CCN(S(=O)(=O)c3c(C)noc3/C=C/c3cccs3)CC2)cc1Cl`?
Tau fibril FP: 16µM*; Tau fibril ThT: 5%; TexasRed fluor: 0%; TRb SRC2 PPI: -9%; Tau fluor cs: -18%; tau fibril sed: 8

How did Cc1ccc(NC(=O)C(Cc2c[nH]c3ccccc23)NC(=O)OC(C)(C)C)c(C)c1 (configuration not stated) do in these assays?
Tau fibril FP: 2%; Tau fibril ThT: -17%; TexasRed fluor: -1%; TRb SRC2 PPI: 0%; Tau fluor cs: inconclusive
